Residual activity data for one compound are collected here from ChEMBL document CHEMBL2218924, “A broad activity screen in support of a chemogenomic map for kinase signalling research and drug discovery” (Biochem J, 2013).

As a reminder, the residual activity is the signal under treatment as a percentage of the control signal.

Assay [1] concerns the target T1, Ephrin type-A receptor 3 (Homo sapiens) (UniProt P29320).
T1 sequence (whole entry): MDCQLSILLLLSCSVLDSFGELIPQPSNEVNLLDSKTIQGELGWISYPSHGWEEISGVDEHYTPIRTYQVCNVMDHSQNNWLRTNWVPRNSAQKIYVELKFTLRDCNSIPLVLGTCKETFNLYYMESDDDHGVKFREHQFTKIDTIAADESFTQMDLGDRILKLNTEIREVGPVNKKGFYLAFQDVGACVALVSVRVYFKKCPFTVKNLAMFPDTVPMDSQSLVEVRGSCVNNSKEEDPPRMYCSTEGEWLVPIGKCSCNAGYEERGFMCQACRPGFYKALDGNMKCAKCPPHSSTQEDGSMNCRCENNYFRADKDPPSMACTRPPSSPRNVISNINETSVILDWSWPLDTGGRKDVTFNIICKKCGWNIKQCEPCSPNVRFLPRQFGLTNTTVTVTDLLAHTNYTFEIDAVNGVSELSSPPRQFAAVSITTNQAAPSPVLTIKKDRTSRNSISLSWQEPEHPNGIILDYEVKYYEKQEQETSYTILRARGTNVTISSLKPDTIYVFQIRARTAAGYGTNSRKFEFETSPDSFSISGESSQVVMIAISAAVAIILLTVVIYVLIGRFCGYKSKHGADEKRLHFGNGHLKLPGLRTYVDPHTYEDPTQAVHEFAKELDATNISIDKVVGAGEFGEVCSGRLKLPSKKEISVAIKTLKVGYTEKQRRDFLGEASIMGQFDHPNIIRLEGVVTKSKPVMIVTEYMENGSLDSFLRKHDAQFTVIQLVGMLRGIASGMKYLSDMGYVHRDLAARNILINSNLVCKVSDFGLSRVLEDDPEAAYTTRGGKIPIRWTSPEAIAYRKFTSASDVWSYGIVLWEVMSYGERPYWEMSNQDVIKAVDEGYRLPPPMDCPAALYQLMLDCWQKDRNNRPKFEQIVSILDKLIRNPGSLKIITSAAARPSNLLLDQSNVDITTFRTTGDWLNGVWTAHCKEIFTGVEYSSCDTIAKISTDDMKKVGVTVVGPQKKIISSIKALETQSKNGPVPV
The settings on record: at 10 µM.

In assay [2] the target is Ephrin type-A receptor 4 (Homo sapiens) (UniProt P54764). To be noted: at 1 µM.
Chain of Ephrin type-A receptor 4 (Homo sapiens) (P54764 whole entry): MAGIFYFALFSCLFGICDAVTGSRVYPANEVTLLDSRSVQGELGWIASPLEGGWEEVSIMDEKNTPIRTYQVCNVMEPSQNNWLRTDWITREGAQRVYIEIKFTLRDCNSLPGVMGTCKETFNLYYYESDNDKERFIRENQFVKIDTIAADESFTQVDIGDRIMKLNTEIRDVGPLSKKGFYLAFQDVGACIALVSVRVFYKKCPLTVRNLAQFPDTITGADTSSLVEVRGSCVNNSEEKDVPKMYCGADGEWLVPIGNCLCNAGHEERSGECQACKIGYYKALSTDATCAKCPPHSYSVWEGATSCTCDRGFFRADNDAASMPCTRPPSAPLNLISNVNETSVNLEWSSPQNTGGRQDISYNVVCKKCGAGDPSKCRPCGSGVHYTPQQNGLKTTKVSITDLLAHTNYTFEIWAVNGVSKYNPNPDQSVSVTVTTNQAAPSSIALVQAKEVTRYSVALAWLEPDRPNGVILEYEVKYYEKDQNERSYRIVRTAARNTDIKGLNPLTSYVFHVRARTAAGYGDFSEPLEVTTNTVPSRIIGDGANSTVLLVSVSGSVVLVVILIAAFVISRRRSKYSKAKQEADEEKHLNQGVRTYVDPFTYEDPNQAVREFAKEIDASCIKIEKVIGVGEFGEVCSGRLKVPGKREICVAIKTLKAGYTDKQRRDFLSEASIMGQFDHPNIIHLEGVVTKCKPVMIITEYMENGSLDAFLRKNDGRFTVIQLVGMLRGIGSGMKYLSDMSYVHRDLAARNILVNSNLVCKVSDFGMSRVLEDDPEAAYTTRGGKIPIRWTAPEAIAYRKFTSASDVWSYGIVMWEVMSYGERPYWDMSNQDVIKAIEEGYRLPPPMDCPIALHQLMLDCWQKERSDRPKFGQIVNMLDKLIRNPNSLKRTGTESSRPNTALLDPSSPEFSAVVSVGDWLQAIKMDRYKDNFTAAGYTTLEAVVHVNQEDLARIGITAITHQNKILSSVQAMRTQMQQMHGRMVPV
Assay [3] concerns the target Ephrin type-A receptor 5 (Homo sapiens) (UniProt P54756). To be noted: at 1 µM.
Assay [4] has as its target Ephrin type-A receptor 7 (Homo sapiens) (UniProt Q15375). To be noted: at 1 µM.
Assay [5] has the same target. The settings on record: at 10 µM.
Assay [6] has as its target T2, Ephrin type-A receptor 8 (Homo sapiens) (UniProt P29322).
T2 sequence (whole entry): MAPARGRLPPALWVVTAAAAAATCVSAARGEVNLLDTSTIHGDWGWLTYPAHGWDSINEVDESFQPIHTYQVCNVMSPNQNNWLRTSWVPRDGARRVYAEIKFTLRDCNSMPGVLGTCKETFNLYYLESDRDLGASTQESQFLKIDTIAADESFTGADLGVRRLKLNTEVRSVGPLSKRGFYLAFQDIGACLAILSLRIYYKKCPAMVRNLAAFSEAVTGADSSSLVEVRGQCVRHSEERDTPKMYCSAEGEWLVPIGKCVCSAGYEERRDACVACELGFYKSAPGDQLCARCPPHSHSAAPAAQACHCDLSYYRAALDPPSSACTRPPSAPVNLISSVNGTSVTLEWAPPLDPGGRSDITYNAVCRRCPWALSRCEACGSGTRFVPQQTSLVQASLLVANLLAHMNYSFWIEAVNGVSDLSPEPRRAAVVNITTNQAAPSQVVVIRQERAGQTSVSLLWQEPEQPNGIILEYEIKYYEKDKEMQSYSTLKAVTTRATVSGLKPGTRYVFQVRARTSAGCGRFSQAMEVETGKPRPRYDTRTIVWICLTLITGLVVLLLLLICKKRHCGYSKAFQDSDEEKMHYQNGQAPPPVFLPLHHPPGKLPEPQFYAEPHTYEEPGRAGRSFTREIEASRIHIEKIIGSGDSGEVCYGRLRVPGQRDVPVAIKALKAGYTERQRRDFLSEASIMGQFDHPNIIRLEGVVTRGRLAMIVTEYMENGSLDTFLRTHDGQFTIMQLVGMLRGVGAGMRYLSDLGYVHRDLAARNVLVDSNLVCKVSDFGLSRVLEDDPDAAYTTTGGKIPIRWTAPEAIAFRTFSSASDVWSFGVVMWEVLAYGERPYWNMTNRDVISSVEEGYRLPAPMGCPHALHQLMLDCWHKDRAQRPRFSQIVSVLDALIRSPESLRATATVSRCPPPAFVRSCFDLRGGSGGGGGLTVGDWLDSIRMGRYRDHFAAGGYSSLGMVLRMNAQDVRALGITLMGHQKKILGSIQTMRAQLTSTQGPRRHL
To be noted: at 1 µM.

In assay [7] the target is T2, Ephrin type-A receptor 8 (Homo sapiens). The settings on record: at 10 µM.
In assay [8] the target is T3, Ephrin type-B receptor 1 (Homo sapiens) (UniProt P54762).
T3 sequence (whole entry): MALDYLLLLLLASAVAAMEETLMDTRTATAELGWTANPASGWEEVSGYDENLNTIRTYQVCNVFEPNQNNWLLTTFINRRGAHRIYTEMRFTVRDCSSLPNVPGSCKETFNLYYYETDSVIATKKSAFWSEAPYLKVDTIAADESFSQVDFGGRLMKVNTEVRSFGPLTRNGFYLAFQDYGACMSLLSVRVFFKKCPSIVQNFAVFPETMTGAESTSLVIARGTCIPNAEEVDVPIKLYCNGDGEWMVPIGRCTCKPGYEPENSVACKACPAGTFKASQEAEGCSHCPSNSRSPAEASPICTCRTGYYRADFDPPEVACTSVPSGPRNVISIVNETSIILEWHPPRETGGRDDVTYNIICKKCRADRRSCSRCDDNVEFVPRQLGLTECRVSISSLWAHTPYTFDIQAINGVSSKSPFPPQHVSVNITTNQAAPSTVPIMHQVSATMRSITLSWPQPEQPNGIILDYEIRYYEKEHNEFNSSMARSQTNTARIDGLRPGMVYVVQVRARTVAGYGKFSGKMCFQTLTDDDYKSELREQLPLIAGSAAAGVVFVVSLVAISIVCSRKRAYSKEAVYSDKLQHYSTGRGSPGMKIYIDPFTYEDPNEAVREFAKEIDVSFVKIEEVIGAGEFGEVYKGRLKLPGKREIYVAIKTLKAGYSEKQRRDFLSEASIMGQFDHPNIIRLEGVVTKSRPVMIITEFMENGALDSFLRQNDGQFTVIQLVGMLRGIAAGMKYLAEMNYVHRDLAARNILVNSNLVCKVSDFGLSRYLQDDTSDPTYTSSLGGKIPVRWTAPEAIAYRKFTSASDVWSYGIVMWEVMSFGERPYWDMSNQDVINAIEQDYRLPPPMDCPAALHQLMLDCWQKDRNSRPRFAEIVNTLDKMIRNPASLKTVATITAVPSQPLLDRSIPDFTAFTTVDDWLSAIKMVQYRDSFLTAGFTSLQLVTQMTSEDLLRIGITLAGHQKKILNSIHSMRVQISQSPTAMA
The settings on record: at 1 µM.

Assay [9] deals with T3, Ephrin type-B receptor 1 (Homo sapiens). The settings on record: at 10 µM.

Chain of Ephrin type-A receptor 7 (Homo sapiens) (Q15375 28-998 limits assumed): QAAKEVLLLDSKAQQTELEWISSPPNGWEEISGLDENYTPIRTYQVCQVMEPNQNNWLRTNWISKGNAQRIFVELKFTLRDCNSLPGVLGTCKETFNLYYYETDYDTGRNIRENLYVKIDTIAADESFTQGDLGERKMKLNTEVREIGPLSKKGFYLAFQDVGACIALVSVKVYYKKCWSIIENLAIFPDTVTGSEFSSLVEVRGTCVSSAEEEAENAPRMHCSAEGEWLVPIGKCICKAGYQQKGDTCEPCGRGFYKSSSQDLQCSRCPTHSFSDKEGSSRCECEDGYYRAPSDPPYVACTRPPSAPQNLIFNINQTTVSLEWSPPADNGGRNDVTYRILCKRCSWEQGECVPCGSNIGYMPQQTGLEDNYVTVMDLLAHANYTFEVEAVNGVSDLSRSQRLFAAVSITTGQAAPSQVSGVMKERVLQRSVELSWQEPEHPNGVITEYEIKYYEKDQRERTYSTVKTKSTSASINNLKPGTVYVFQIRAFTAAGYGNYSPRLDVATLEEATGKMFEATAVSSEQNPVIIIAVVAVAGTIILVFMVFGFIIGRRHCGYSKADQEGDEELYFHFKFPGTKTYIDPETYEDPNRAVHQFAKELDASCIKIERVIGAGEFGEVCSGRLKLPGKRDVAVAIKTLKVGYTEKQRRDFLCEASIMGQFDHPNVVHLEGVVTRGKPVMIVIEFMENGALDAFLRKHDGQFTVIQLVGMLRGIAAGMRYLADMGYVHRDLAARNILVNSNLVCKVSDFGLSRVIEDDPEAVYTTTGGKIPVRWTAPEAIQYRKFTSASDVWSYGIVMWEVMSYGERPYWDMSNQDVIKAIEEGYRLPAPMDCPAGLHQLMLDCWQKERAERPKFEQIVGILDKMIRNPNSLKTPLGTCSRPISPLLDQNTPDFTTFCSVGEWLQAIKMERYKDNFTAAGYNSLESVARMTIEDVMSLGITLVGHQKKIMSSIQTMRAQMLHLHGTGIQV
Chain of Ephrin type-A receptor 5 (Homo sapiens) (P54756 whole entry): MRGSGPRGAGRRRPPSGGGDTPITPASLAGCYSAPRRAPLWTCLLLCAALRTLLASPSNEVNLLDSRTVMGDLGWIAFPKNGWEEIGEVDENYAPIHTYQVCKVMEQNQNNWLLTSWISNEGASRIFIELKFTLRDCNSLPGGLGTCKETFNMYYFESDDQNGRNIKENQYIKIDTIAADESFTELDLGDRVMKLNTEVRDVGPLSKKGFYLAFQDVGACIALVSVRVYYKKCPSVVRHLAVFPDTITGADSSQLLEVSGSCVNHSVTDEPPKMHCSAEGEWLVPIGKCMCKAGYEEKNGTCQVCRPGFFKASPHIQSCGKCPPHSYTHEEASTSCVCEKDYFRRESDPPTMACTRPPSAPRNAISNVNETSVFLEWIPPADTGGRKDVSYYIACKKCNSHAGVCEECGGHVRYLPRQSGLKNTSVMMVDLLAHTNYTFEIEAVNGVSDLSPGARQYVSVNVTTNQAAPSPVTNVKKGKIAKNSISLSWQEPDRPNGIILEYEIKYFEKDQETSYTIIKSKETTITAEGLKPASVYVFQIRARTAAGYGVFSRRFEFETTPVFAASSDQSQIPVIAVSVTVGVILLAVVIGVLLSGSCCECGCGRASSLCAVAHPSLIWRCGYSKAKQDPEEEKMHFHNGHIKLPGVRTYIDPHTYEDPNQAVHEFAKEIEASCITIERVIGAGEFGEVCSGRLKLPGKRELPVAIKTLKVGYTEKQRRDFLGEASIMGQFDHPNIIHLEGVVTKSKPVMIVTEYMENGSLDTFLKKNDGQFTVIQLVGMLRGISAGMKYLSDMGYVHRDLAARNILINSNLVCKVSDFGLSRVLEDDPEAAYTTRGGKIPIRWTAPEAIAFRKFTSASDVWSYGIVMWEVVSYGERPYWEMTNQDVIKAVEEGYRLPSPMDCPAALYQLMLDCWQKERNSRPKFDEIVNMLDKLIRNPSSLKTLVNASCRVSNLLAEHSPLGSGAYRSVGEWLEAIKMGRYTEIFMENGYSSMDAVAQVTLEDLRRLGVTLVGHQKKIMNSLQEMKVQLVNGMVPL

Regarding `C[C@@H](N)[C@H]1CC[C@H](C(=O)Nc2ccncc2)CC1`, the residual activity in [1] came out at 97%; in [2] it was 95%; in assay [3], 84%; in [4], 96%; in assay [5] it was 90%; in assay [6] it was 105%. Also, the values for the residual activity in assay [7], in assay [8] and in [9] were 108%, 101% and 99%, respectively.
